Several values for one entry are separate records, joined by “and”; a condition that tells them apart may be missing. Equal values may be shown once. Where a name gives a salt, the structure may show the parent alone.
How the values were obtained:
Experiment in all cases: cell viability relative to vehicle control; higher = less cytotoxic
Settings in all cases: 10 µM
[1] = tested on: K562
How it was run: (§1)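 CRISPR-edited SRSF2 P95 mutant and isogenic wild-type clones of four leukaemia lines were screened against Selleck bioactive, kinase and epigenetic probe libraries, with identity-inconsistent compounds removed. Compounds were acoustically dispensed into 384-well plates at a single 10 µM dose, with 2000 cells in 50 µL medium per well. After 48 h, supernatant was removed and CellTiter-Glo luminescence was read. Viability was expressed as percent of the on-plate DMSO vehicle control, analysed in Genedata Screener.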

[2] = tested on: MARIMO
How it was run: as §1

[3] = tested on: MOLM14
How it was run: as §1

[4] = tested on: OCI-AML2
How it was run: as §1

| Structure (SMILES) | cell viability ([1]; SRSF2 genotype: SRSF2 P95H/wt) | cell viability ([1]; SRSF2 genotype: SRSF2 wt/wt) [%] | cell viability ([2]; SRSF2 genotype: SRSF2 P95H/wt) [%] | cell viability ([2]; SRSF2 genotype: SRSF2 wt/wt) [%] | cell viability ([3]; SRSF2 genotype: SRSF2 P95H/wt) [%] | cell viability ([3]; SRSF2 genotype: SRSF2 wt/wt) [%] | cell viability ([4]; SRSF2 genotype: P95H/wt) [%] | cell viability ([4]; SRSF2 genotype: wt/wt) [%] |
| --- | --- | --- | --- | --- | --- | --- | --- | --- |
| CC[C@H]1OC(=O)[C@@](C)(F)C(=O)[C@H](C)[C@@H](O[C@@H]2O[C@H](C)C[C@H](N(C)C)[C@H]2O)[C@](C)(OC)C[C@@H](C)C(=O)[C@H](C)[C@H]2N(CCCCn3cc(-c4cccc(N)c4)nn3)C(=O)O[C@]12C [Solithromycin] | 91% and 93.4% | 91.2 | 107 | 101 | 89.4 | 94.9 | 94.1 | 93.5 |
| Cn1nnc2c(C(N)=O)ncn2c1=O [Temozolomide] | 99.9% and 108% | 101 | 94.5 | 94.2 | 86 | 99.2 | 94.9 | 96.6 |
| CS(=O)(=O)c1ccc(-c2nnc(/C=C/c3nnc(-c4ccc(C#N)cc4)o3)n2-c2ccccc2Cl)nc1 | 105% and 94.2% | 101 | 104 | 108 | 106 | 103 | 99 | 110 |
| Cc1ccccc1C(=O)Nc1ccc(C(=O)N2CCCC(N(C)C)c3ccccc32)cc1 (stereo not drawn) [Mozavaptan] | 93.3% and 90.1% | 85 | 88.9 | 93.2 | 97.1 | 102 | 95.5 | 97.1 |
| COC(=O)c1ccc2c(C(=Nc3ccc(N(C)C(=O)CN4CCN(C)CC4)cc3)c3ccccc3)c(O)[nH]c2c1 [Nintedanib (BIBF 1120)] | 1.02% and 0.94% | 2.25 | 39 | 34.4 | 2.6 | 4.94 | 0.94 | 5.1 |
| Clc1ccc(C(Cn2ccnc2)OCc2ccsc2Cl)c(Cl)c1 (stereo not drawn) [Tioconazole] | 69.5% and 76.7% | 71.6 | 69.7 | 71.2 | 62.4 | 69.5 | 59.9 | 63.1 |
| O=C(c1ccc(F)c(F)c1Nc1ccc(I)cc1F)N1CC(O)([C@@H]2CCCCN2)C1 [Cobimetinib (GDC-0973, RG7420)] | 22.4% and 35.4% | 35.5 | 27.5 | 28.6 | 29.6 | 21.1 | 18.2 | 26.1 |
| CC(C)=CCC[C@](C)(O[C@@H]1O[C@H](CO)[C@@H](O)[C@H](O)[C@H]1O)[C@H]1CC[C@]2(C)[C@@H]1[C@H](O)C[C@@H]1[C@@]3(C)CC[C@H](O[C@@H]4O[C@H](CO)[C@@H](O)[C@H](O)[C@H]4O[C@@H]4O[C@H](CO)[C@@H](O)[C@H](O)[C@H]4O)C(C)(C)[C@@H]3CC[C@]12C [Ginsenoside Rd] | 99.2% and 91.3% | 93.4 | 94 | 96.8 | 91.8 | 94.5 | 88 | 103 |
| CCc1nc(N)nc(N)c1-c1ccc(Cl)cc1 [Pyrimethamine] | 73.7% and 96.8% | 36.4 | 95.2 | 99.7 | 102 | 92.3 | 107 | 102 |
| CNC[C@H](O)[C@@H](O)[C@H](O)[C@H](O)CO [Meglumine] | 108% and 107% | 107 | 108 | 106 | 101 | 107 | 112 | 109 |
| NC(=O)c1cnc2[nH]ccc2c1N[C@@H]1[C@@H]2CC3C[C@H]1C[C@@](O)(C3)C2 | 89.4% and 109% | 98.6 | 70.9 | 71.5 | 13.2 | 9.06 | 15.3 | 19.3 |
| Cc1ncc([N+](=O)[O-])n1CC(C)O (stereo not drawn) [Secnidazole (Flagentyl)] | 100% and 109% | 106 | 100 | 105 | 104 | 108 | 114 | 93.1 |
| C[C@@H](Oc1cc(-c2cnn(C3CCNCC3)c2)cnc1N)c1c(Cl)ccc(F)c1Cl | 1.39% and 1.02% | 1.8 | 23.6 | 16.2 | 0.46 | 0.63 | 0.4 | 1.89 |
| CC1CNC(=O)NC1=O (stereo not drawn) [Dihydrothymine] | 102% and 110% | 97.3 | 96.7 | 108 | 97.7 | 103 | 94 | 105 |
| O=C(Nc1ccccc1)N1CCN(c2nc(-c3ccccc3)ns2)CC1 | 79.1% and 89.2% | 91.6 | 87 | 92.7 | 90.5 | 99 | 62.7 | 70.3 |
| NC(=O)c1cccc2cn(-c3ccc([C@@H]4CCCNC4)cc3)nc12 [MK-4827(Niraparib) tosylate] | 103% and 99.2% | 87.5 | 48.4 | 64.4 | 21.4 | 7.47 | 41.8 | 47.3 |
| OC1CCC(Oc2cccc3cnc(Nc4ccc5nc[nH]c5c4)nc23)CC1 (stereo not drawn) | 40.6% and 46.8% | 32.7 | 11.5 | 4.14 | 1.38 | 0.57 | 1.67 | 16.3 |
| CC(=O)Oc1cc(C(F)(F)F)ccc1C(=O)O [Triflusal] | 101% and 90.6% | 99.7 | 98.9 | 101 | 97.7 | 101 | 92.2 | 102 |
| C[C@@H]1CC[C@]2(C(=O)O[C@@H]3O[C@H](CO)[C@@H](O)[C@H](O)[C@H]3O)CC[C@]3(C)C(=CC[C@@H]4[C@@]5(C)CC[C@H](O)[C@@](C)(CO)[C@@H]5CC[C@]43C)[C@@H]2[C@]1(C)O [Pedunculoside] | 109% and 108% | 113 | 108 | 97.5 | 107 | 108 | 106 | 104 |
| O=c1c(O)c(-c2ccc(O)cc2)oc2cc(O)cc(O)c12 [Kaempferol] | 96.1% and 106% | 108 | 98.1 | 117 | 57.4 | 68 | 81.7 | 67.5 |
| Cc1ncc(COP(=O)(O)O)c(C=O)c1O [Pyridoxal 5-phosphate monohydrate] | 97.8% and 103% | 101 | 91.2 | 107 | 99.2 | 102 | 101 | 101 |

| Structure (SMILES) | cell viability ([1]; SRSF2 genotype: SRSF2 P95H/wt) | cell viability ([1]; SRSF2 genotype: SRSF2 wt/wt) [%] | cell viability ([2]; SRSF2 genotype: SRSF2 P95H/wt) [%] | cell viability ([2]; SRSF2 genotype: SRSF2 wt/wt) [%] | cell viability ([3]; SRSF2 genotype: SRSF2 P95H/wt) [%] | cell viability ([3]; SRSF2 genotype: SRSF2 wt/wt) [%] | cell viability ([4]; SRSF2 genotype: P95H/wt) [%] | cell viability ([4]; SRSF2 genotype: wt/wt) [%] |
| --- | --- | --- | --- | --- | --- | --- | --- | --- |
| O=c1[nH]c2ccccc2n1CCN1CCN(c2cccc(C(F)(F)F)c2)CC1 [Flibanserin] | 89.2% and 98.9% | 91.8 | 96.9 | 110 | 101 | 102 | 91 | 108 |
| CCOC(=O)c1csc(Nc2ccc(Cl)cc2)n1 | 97.1% and 103% | 92.5 | 81 | 92.8 | 111 | 111 | 75.6 | 71.8 |
| COC(=O)C[C@](O)(CCCC(C)(C)O)C(=O)O[C@@H]1C(OC)=C[C@]23CCCN2CCc2cc4c(cc2[C@H]13)OCO4 [Homoharringtonine] | 12.4% and 19.9% | 23 | 9.06 | 4.23 | 1.21 | 1.06 | 5.52 | 11.4 |
| COc1cc(S(=O)(=O)O)ccc1O [Sulfogaiacol] | 106% and 109% | 113 | 108 | 112 | 107 | 104 | 117 | 105 |
| CCCCC[C@H](O)CC(=O)CCc1ccc(O)c(OC)c1 [6-Gingerol] | 87.8% and 85.7% | 82.9 | 86.8 | 98.7 | 90.6 | 95.5 | 90.9 | 81.8 |
| CC(C)=CCC[C@](C)(O[C@@H]1O[C@H](CO[C@@H]2O[C@@H](CO)[C@H](O)[C@H]2O)[C@@H](O)[C@H](O)[C@H]1O)[C@H]1CC[C@]2(C)[C@@H]1[C@H](O)C[C@@H]1[C@@]3(C)CC[C@H](O[C@@H]4O[C@H](CO)[C@@H](O)[C@H](O)[C@H]4O[C@@H]4O[C@H](CO)[C@@H](O)[C@H](O)[C@H]4O)C(C)(C)[C@@H]3CC[C@]12C [Ginsenoside Rc] | 103% and 101% | 100 | 99.1 | 101 | 110 | 99.2 | 104 | 93.5 |
| CN(C)C(=O)c1ccc(S(=O)(=O)c2ccc(NC(=O)C(C)(O)C(F)(F)F)c(Cl)c2)cc1 (stereo not drawn) | 75.7% and 74.8% | 74.2 | 60.1 | 58 | 78.4 | 84.5 | 52.9 | 55.2 |
| Cc1cc(/C=C/C#N)cc(C)c1Nc1ccnc(Nc2ccc(C#N)cc2)n1 [Rilpivirine] | 35.2% and 46.8% | 50.1 | 61.8 | 59.8 | 49.6 | 43.9 | 44.2 | 48 |
| CCCC(=O)Nc1ncnc2c1ncn2[C@@H]1O[C@@H]2COP(=O)(O)O[C@H]2[C@H]1OC(=O)CCC [Dibutyryl-cAMP (Bucladesine)] | 91.3% and 90.5% | 92.8 | 87.2 | 97.4 | 83.6 | 94.4 | 104 | 97.7 |
| CC(=O)N1CCN(c2ccc(OCC3COC(Cn4ccnc4)(c4ccc(Cl)cc4Cl)O3)cc2)CC1 (stereo not drawn) [Ketoconazole] | 56.2% and 70.5% | 62.4 | 34.9 | 26.1 | 40.9 | 26.2 | 32 | 30.8 |
| Nc1ccc2ncnc(NCCc3ccc(Oc4ccccc4)cc3)c2c1 | 68.5% and 56.3% | 67.6 | 62.7 | 58.3 | 69.8 | 63.6 | 52.3 | 51.5 |
| CCCCC(=O)O[C@]1(C(=O)CO)[C@@H](C)C[C@H]2[C@@H]3CCC4=CC(=O)C=C[C@]4(C)[C@@]3(F)[C@@H](O)C[C@@]21C [Betamethasone valerate (Betnovate)] | 94.9% and 101% | 94.8 | 96.9 | 110 | 90.8 | 93.7 | 94.5 | 116 |
| Cc1cc(C)c2c(c1)[C@@H](N(Cc1cc(C(F)(F)F)cc(C(F)(F)F)c1)c1nnn(C)n1)CCCN2C[C@H]1CC[C@H](C(=O)O)CC1 | 89% and 90.3% | 90.1 | 104 | 114 | 95.4 | 98.7 | 101 | 116 |
| C[C@H]1CN(C[C@H](Cc2ccccc2)C(=O)NCC(=O)O)CC[C@@]1(C)c1cccc(O)c1 [Alvimopan dihydrate] | 110% and 102% | 101 | 98.5 | 112 | 102 | 103 | 94.9 | 99.2 |
| Cc1cccc2c3c(ccc12)C1=C(C(=O)C3=O)[C@@H](C)CO1 [Dihydrotanshinone I] | 3.54% and 3.11% | 2.64 | 7.76 | 7.12 | 0.56 | 0.4 | 0.43 | 2.86 |
| CC(=O)Oc1ccc(C(=C2CCCCC2)c2ccc(OC(C)=O)cc2)cc1 [Cyclofenil] | 98% and 94.2% | 98.5 | 96.8 | 95.8 | 94.3 | 102 | 96.8 | 96.9 |
| C=CCC(=NOS(=O)(=O)O)S[C@@H]1O[C@H](CO)[C@@H](O)[C@H](O)[C@H]1O (stereo in doubt) [Sinigrin] | 96.4% and 104% | 99.7 | 93.4 | 96.4 | 94.1 | 97.8 | 101 | 101 |
| COc1cnc(NS(=O)(=O)c2ccc(N)cc2)nc1 [Sulfameter (Bayrena)] | 98.4% and 101% | 98.9 | 106 | 96 | 105 | 102 | 115 | 99 |
| CC(=O)O[C@@]12CO[C@@H]1C[C@H](O)[C@@]1(C)C(=O)[C@H](O)C3=C(C)[C@@H](OC(=O)[C@H](O)[C@@H](NC(=O)OC(C)(C)C)c4ccccc4)C[C@@](O)([C@@H](OC(=O)c4ccccc4)[C@H]21)C3(C)C [Docetaxel Trihydrate] | 24.8% and 32.4% | 32.7 | 8.87 | 5.68 | 8.57 | 4.2 | 6.94 | 13.5 |
| Oc1cccc(O)c1O [Pyrogallol] | 96.9% and 103% | 102 | 108 | 104 | 102 | 104 | 102 | 112 |
